Experimental data as given in PubChem BioAssay (NCI).
This is part of a sample that, as a whole, favours compounds with a hit. Of some 83,000 tested, about 20% had one in any assay.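 For each line, cells grew in 96-well plates with the test compound present at a single concentration for 48 hours.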 Values without a mark were called inactive. Calls of active or inactive are those of the source. The calls were made as follows: active = growth percent below 10; inactive = the rest.

Tests used:
Test in all cases: NCI-60 one-dose screen, 48 h (100 = growth as untreated, 0 = no growth, -100 = all killed)
Conditions in all cases: 10 µM unless noted
HCT-15 colon = test system: HCT-15 colon
SNB-75 CNS = test system: SNB-75 CNS
SNB-19 CNS = test system: SNB-19 CNS
U251 CNS = test system: U251 CNS
PC-3 prostate = test system: PC-3 prostate
SK-MEL-5 melanoma = test system: SK-MEL-5 melanoma
UACC-62 melanoma = test system: UACC-62 melanoma
LOX IMVI melanoma = test system: LOX IMVI melanoma
SK-MEL-28 melanoma = test system: SK-MEL-28 melanoma
HT29 colon = test system: HT29 colon

SMILES | growth (HCT-15 colon) | growth (SNB-75 CNS) | growth (SNB-19 CNS) | growth (U251 CNS) | growth (PC-3 prostate) | growth (SK-MEL-5 melanoma) | growth (UACC-62 melanoma) | growth (LOX IMVI melanoma) | growth (SK-MEL-28 melanoma) | growth (HT29 colon)
COC(=O)Nc1ccc(-c2nc(-c3cccc(OC)c3)c(-c3ccnc(Br)c3)[nH]2)cc1 | 17.8% | 37.5% | 61.6% | 51.5% | 34% | 50.2% | 47.2% | 23.6% | 62.3% | 
Cc1ccc(C(=O)NN2C(=O)CSC2c2ccc(Cl)cc2)cn1 (stereo not drawn) | 90.1% | 95.8% | 85.6% | 93.3% |  | 99.2% | 93.5% | 97.4% | 90.8% | 
CCOC(=O)c1cn2ncnc(Oc3ccc(NC(=O)NCCN4CCOCC4)c(Cl)c3)c2c1C | 96.3% | 76.8% | 95.1% | 98.4% | 91.2% | 98.5% |  | 99.7% | 97.1% | 
COc1ccc(-c2c(C(=O)NS(C)(=O)=O)n(Cc3cccc(C(F)(F)F)c3)c3ccccc23)cc1 | 79.3% | 85.1% | 93.2% | 91% | 70.7% | 83% | 88.4% | 89.7% | 99.1% | 
COc1ccc(S(=O)(=O)n2c3ccccc3n3ncc(-c4nnc(C)o4)c23)cc1 | 20.3% | 14.1% | 23% | 31.6% | 36.5% | 21.3% | 27.3% | 36.8% | 65.3% | 
Cc1nn(-c2ccccc2)c2c1N=c1s/c(=C\c3ccc(C(F)(F)F)cc3)c(=O)n1CN2 | 70.1% | 78% | 84.4% | 73.6% | 37.2% | 31.1% | 59.2% | 56.7% | 87.2% | 
Nc1nc(Cl)cc(=O)n1Cc1ccccc1 |  | 82.3% | 93.7% | 101% | 95.7% | 108% | 88.6% | 92.1% | 108% | 103%
Cc1c(C(=O)NCCN2CCOCC2)cn2ncnc(Oc3ccc(NC(=O)Nc4ccc(Cl)c(C(F)(F)F)c4)cc3)c12 |  | 22.4% | 20% | 14.5% | 11.4% |  | 14.8% | -50.5% (active) | 16.1% | 7.93% (active)
COc1ccc(-c2cc(-c3cc(OC)c(OC)c(OC)c3)nc(N3CCOCC3)c2C#N)cc1 |  | 72.3% | 86.7% | 64.5% | 62.7% | 75.3% | 57.5% | 74.7% | 56.8% | 76.1%
Cc1nc(/N=C(\N)NC(=O)Nc2cccc(Cl)c2)sc1C |  | 21.9% | 83.2% | 83.5% | 81.5% | 80.2% | 60.5% | 68.8% | 69% | 
CCCCC[C@H](O)C/C=C1/C(=O)C=C[C@@H]1C/C=C\CCCC(=O)OC |  | 96.5% | 60.4% | 45.5% |  | 38% | 13.6% | -43.2% (active) | 28.3% | 3.13% (active)
C=C(C)C1CCC2(C)OC2C1 (stereo not drawn) |  | 80.4% | 110% | 118% | 109% | 109% | 103% | 108% | 127% | 109%
FC(F)(F)c1cc(Nc2ccc3c(OCCCN4CCOCC4)cccc3n2)ccc1Cl |  | 40.8% | 35.9% | 9.5% (active) | 33.5% | 69.5% | 55.3% | -37.6% (active) | 41.9% | -22.7% (active)
C=C(C)[C@@H]1CC[C@]2(N=C=O)CC[C@]3(C)[C@H](CC[C@@H]4[C@@]5(C)Cc6c([nH]c7ccccc67)C(C)(C)[C@@H]5CC[C@]43C)[C@@H]12 |  | 79.8% | 91.4% | 65.4% | 40.3% | 101% | 101% | 87.7% | 106% | 98.5%
COc1ccc(-c2conc2-c2ccccc2)cc1 |  | -12.4% (active) | 30.1% | 20.9% | 20% | 22.4% | 17.8% | 38.8% | 55.3% | 53.1%
C=C1CC[C@H](C(C)C)[C@@H]2[C@H]1[C@H]1CC(=C)[C@@H](O)CC[C@@](C)(O)[C@@H]2O1 |  | 88.1% | 91.5% | 106% |  | 100% | 92.8% | 93.8% | 105% | 101%
Cc1ccc2c(n1)C(=O)C(Cl)=C(Nc1ccccc1C(C)C)C2=O |  | 85.7% | 76.7% | 80.4% | 53.9% | 69% | 45.2% | 14.7% | 65.8% | 106%
CCCCCCCCCCCCCCCCCCOc1ccc(CC(=O)OCC[N+](C)(C)C)cc1 |  | 113% | 90.7% | 92.2% | 96.9% | 103% | 97.4% | 91.1% | 103% | 94.5%
CCN(CC)CCNc1nc2ccccc2c2c(=O)c3cc(Cl)ccc3sc12 |  | 29.6% | 69.5% | 39.7% | 56.7% | 74.4% | 65.4% | -58.8% (active) | 98.1% | 18.3%
Oc1ccc(CCl)c2cccnc12 |  | 64.7% | 80.6% | 59.7% | 83.6% | 89.9% |  | 55% | 82.9% | 104%
OC(COc1ccccc1)CN1CCN(c2ccc(Cl)cc2)CC1 (stereo not drawn) |  | 95.2% | 95.4% | 102% | 82% | 96.2% | 90.3% | 101% | 96.9% | 
O=C(CCc1nnc(-c2c(Cl)cccc2Cl)o1)c1nc2ccccc2[nH]1 |  | 63.4% | 75.1% | 52.5% | 53.1% | 67% | 42.3% | 55.1% | 82.7% | 9.39% (active)
COc1ccc(/C=C/c2c(C(=O)/C=C/c3ccc(Cl)cc3)c(C)nc3ccccc23)cc1 |  | 50.6% | 25% | 19.4% | 29.2% | 39.2% | 33.7% | -62.2% (active) | 23.8% | 13.6%
c1ccc(Cc2nn3cc(-c4ccccc4)nc3s2)cc1 |  | 102% | 103% | 107% | 93.7% | 101% | 82.6% | 86.2% | 109% | 94.9%
CCCCCCn1c(-c2ccc(C(=O)O/N=C(\N)c3ccc4ccccc4c3)cc2)nc(-c2ccccc2)c1-c1ccccc1 |  | 16% | 68.9% | 50.2% | 51.3% | 68.2% |  | -88.6% (active) | 72.9% | 74.5%
COc1ccc2c(c1OC)C(=O)O[C@H]2[C@H]1c2c(cc3c(c2OC)OCO3)CCN1C |  | 88.5% | 103% | 97.2% | 90.1% | 96.2% | 109% | 90.2% | 100% | 104%
Cc1oc2nc[nH]c(=O)c2c1C(=O)/C=C/c1ccc(Br)cc1 |  | -2.44% (active) | 23.5% | 12% |  |  |  | -90.6% (active) | 23.9% | 15.3%
O=C(O)C(c1ccccc1)N1C(=O)CSC1=S (stereo not drawn) |  | 72.8% | 102% | 96.4% | 101% |  | 97.7% | 97.2% | 99.5% | 
